Measured values reported in the supplement of paper PMC8728848.
The sample as a whole holds a higher share of the strongest signals than the screen did.

Assays:
Experiment in all cases: glycan array binding signal (z-score within array); higher = stronger binding
Conditions in all cases: glycan notation: IUPAC condensed, linker removed
[1] = target: Gal(b1-4)GlcNAc(b1-3)Gal(b1-4)GlcNAc(b1-2)Man(a1-3)[Gal(b1-4)GlcNAc(b1-3)Gal(b1-4)GlcNAc(b1-2)Man(a1-6)]Man(b1-4)GlcNAc(b1-4)GlcNAc
In short: (§1)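 The binding signal is a Z-score computed within each array and averaged over linkers. Arrays of the same protein sequence at different concentrations or buffers were also averaged together. Data originate from 3228 arrays in the Consortium for Functional Glycomics database, kept only where the protein sequence was available.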

[2] = target: Gal(b1-4)GlcNAc(b1-3)Gal(b1-4)GlcNAc(b1-2)[Gal(b1-4)GlcNAc(b1-3)Gal(b1-4)GlcNAc(b1-6)]Man(a1-6)[Gal(b1-4)GlcNAc(b1-3)Gal(b1-4)GlcNAc(b1-2)Man(a1-3)]Man(b1-4)GlcNAc(b1-4)[Fuc(a1-6)]GlcNAc
In short: as §1

[3] = target: Gal(b1-4)GlcNAc(b1-3)Gal(b1-4)GlcNAc(b1-3)Gal(b1-4)GlcNAc(b1-3)Gal(b1-4)GlcNAc(b1-3)Gal(b1-4)GlcNAc(b1-2)Man(a1-3)[Gal(b1-4)GlcNAc(b1-3)Gal(b1-4)GlcNAc(b1-3)Gal(b1-4)GlcNAc(b1-3)Gal(b1-4)GlcNAc(b1-3)Gal(b1-4)GlcNAc(b1-2)Man(a1-6)]Man(b1-4)GlcNAc(b1-4)GlcNAc
In short: as §1

[4] = target: Gal(b1-4)GlcNAc(b1-3)[Gal(b1-4)GlcNAc(b1-6)]Gal(b1-4)GlcNAc
In short: as §1

Gal(b1-6)Gal = target: Gal(b1-6)Gal
In short: as §1

Gal6P(b1-4)GlcNAc = target: Gal6P(b1-4)GlcNAc
In short: as §1

Gal6S(b1-4)Glc = target: Gal6S(b1-4)Glc
In short: as §1

Gal6S(b1-4)Glc6S = target: Gal6S(b1-4)Glc6S
In short: as §1

[5] = target: GalNAc(b1-3)Gal(a1-6)Gal(b1-4)Glc
In short: as §1

[6] = target: GalNAc(b1-4)GlcNAc(b1-2)Man(a1-3)[GalNAc(b1-4)GlcNAc(b1-2)Man(a1-6)]Man(b1-4)GlcNAc(b1-4)GlcNAc
In short: as §1

GalNAc(b1-4)GlcNAc6S = target: GalNAc(b1-4)GlcNAc6S
In short: as §1

[7] = target: Glc(a1-4)Glc(a1-4)Glc(a1-4)Glc
In short: as §1

Glc(b1-6)Glc = target: Glc(b1-6)Glc
In short: as §1

[8] = target: GlcNAc(a1-4)Gal(b1-4)GlcNAc(b1-3)Gal(b1-4)GlcNAc
In short: as §1

[9] = target: GlcNAc(b1-2)[GlcNAc(b1-6)]Man(a1-6)[GlcNAc(b1-2)Man(a1-3)]Man(b1-4)GlcNAc(b1-4)GlcNAc
In short: as §1

[10] = target: GlcNAc(b1-3)Gal(b1-4)GlcNAc(b1-3)Gal(b1-4)GlcNAc(b1-2)Man(a1-3)[GlcNAc(b1-3)Gal(b1-4)GlcNAc(b1-3)Gal(b1-4)GlcNAc(b1-2)Man(a1-6)]Man(b1-4)GlcNAc(b1-4)GlcNAc
In short: as §1

[11] = target: GlcNAc(b1-3)Gal(b1-4)GlcNAc(b1-3)Gal(b1-4)GlcNAc(b1-2)Man(a1-3)[GlcNAc(b1-3)Gal(b1-4)GlcNAc(b1-3)Gal(b1-4)GlcNAc(b1-2)Man(a1-6)]Man(b1-4)GlcNAc(b1-4)[Fuc(a1-6)]GlcNAc
In short: as §1

[12] = target: GlcNAc(b1-3)Gal(b1-4)GlcNAc(b1-3)Gal(b1-4)GlcNAc(b1-3)Gal(b1-4)GlcNAc(b1-2)Man(a1-3)[GlcNAc(b1-3)Gal(b1-4)GlcNAc(b1-3)Gal(b1-4)GlcNAc(b1-3)Gal(b1-4)GlcNAc(b1-2)Man(a1-6)]Man(b1-4)GlcNAc(b1-4)[Fuc(a1-6)]GlcNAc
In short: as §1

[13] = target: GlcNAc(b1-4)Gal(b1-4)GlcNAc
In short: as §1

[14] = target: GlcNAc(b1-4)GlcNAc(b1-4)GlcNAc(b1-4)GlcNAc(b1-4)GlcNAc(b1-4)GlcNAc
In short: as §1

[15] = target: GlcNAc(b1-4)[GlcNAc(b1-6)]GalNAc
In short: as §1

Man(a1-2)Man(a1-3)Man = target: Man(a1-2)Man(a1-3)Man
In short: as §1

[16] = target: Man(a1-2)Man(a1-3)[Man(a1-2)Man(a1-6)]Man(a1-6)[Man(a1-2)Man(a1-2)Man(a1-3)]Man(b1-4)GlcNAc(b1-4)GlcNAc
In short: as §1

Man(a1-6)Man = target: Man(a1-6)Man
In short: as §1

Man(b1-4)GlcNAc = target: Man(b1-4)GlcNAc
In short: as §1

[17] = target: Neu5Ac(a2-3)Gal(b1-3)[GlcNAc(b1-6)]GalNAc
In short: as §1

[18] = target: Neu5Ac(a2-3)Gal(b1-4)[Fuc(a1-3)]GlcNAc(b1-6)[Neu5Ac(a2-3)Gal(b1-3)]GalNAc
In short: as §1

Neu5Ac(a2-6)Gal = target: Neu5Ac(a2-6)Gal
In short: as §1

[19] = target: Neu5Ac(a2-6)Gal(b1-3)GlcNAc(b1-3)[Gal(b1-4)GlcNAc(b1-6)]Gal(b1-4)Glc
In short: as §1

[20] = target: Neu5Ac(a2-6)Gal(b1-4)GlcNAc(b1-3)Gal(b1-4)GlcNAc(b1-3)Gal(b1-4)GlcNAc
In short: as §1

[21] = target: Neu5Ac(a2-6)Gal(b1-4)GlcNAc(b1-3)Gal(b1-4)GlcNAc(b1-3)Gal(b1-4)GlcNAc(b1-2)Man(a1-3)[Neu5Ac(a2-6)Gal(b1-4)GlcNAc(b1-3)Gal(b1-4)GlcNAc(b1-3)Gal(b1-4)GlcNAc(b1-2)Man(a1-6)]GalNAc
In short: as §1

[22] = target: Neu5Ac(a2-8)Neu5Ac(a2-8)Neu5Ac(a2-8)Neu5Ac(a2-3)[GalNAc(b1-4)]Gal(b1-4)Glc
In short: as §1

[23] = target: Neu5Ac(a2-8)Neu5Gc(a2-3)Gal(b1-4)GlcNAc
In short: as §1

Neu5Ac(b2-6)GalNAc = target: Neu5Ac(b2-6)GalNAc
In short: as §1

[24] = target: Neu5Ac9Ac(a2-3)Gal(b1-3)GlcNAc
In short: as §1

[25] = target: Neu5Ac9Ac(a2-6)Gal(b1-4)GlcNAc
In short: as §1

[26] = target: Neu5Gc(a2-3)Gal(b1-3)GlcNAc
In short: as §1

B1: SBD-G4S3-Fc (protein)
chain: MASIPSSASVQLDSYNYDGSTFSGKIYVKNIAYSKKVTVVYADGSDNWNNNGNIIAASFSGPISGSNYEYWTFSASVKGIKEFYIKYEVSGKTYYDNNNSANYQVSTGGGGSGGGGSGGGGSEFVPRDCGCKPCICTVPEVSSVFIFPPKPKDVLTITLTPKVTCVVVDISKDDPEVQFSWFVDDVEVHTAQTQPREEQFNSTFRSVSELPIMHQDWLNGKEFKCRVNSAAFPAPIEKTISKTKGRPKAPQVYTIPPPKEQMAKDKVSLTCMITDFFPEDITVEWQWNGQPAENYKNTQPIMDTDGSYFVYSKLNVQKSNWEAGNTFTCSVLHEGLHNHHTEKSLSHSPGAA
glycan array binding signal (z-score) [1]: 8.04 | glycan array binding signal (z-score) [2]: 0.249 | glycan array binding signal (z-score) [3]: 1.16 | glycan array binding signal (z-score) [4]: -0.023 | glycan array binding signal (z-score) (Gal(b1-6)Gal): -0.372 | glycan array binding signal (z-score) (Gal6P(b1-4)GlcNAc): -0.45 | glycan array binding signal (z-score) (Gal6S(b1-4)Glc): 0.105 | glycan array binding signal (z-score) (Gal6S(b1-4)Glc6S): 0.402 | glycan array binding signal (z-score) [5]: -0.468 | glycan array binding signal (z-score) [6]: -0.087 | glycan array binding signal (z-score) (GalNAc(b1-4)GlcNAc6S): -0.208 | glycan array binding signal (z-score) [7]: 12.1 | glycan array binding signal (z-score) (Glc(b1-6)Glc): 0.309 | glycan array binding signal (z-score) [8]: -0.415 | glycan array binding signal (z-score) [9]: -0.075 | glycan array binding signal (z-score) [10]: 3.18 | glycan array binding signal (z-score) [11]: 1.28 | glycan array binding signal (z-score) [12]: 1.91 | glycan array binding signal (z-score) [13]: -0.117 | glycan array binding signal (z-score) [14]: -0.372 | glycan array binding signal (z-score) [15]: 0.069 | glycan array binding signal (z-score) (Man(a1-2)Man(a1-3)Man): -0.16 | glycan array binding signal (z-score) [16]: -0.404 | glycan array binding signal (z-score) (Man(a1-6)Man): -0.195 | glycan array binding signal (z-score) (Man(b1-4)GlcNAc): -0.231 | glycan array binding signal (z-score) [17]: -0.317 | glycan array binding signal (z-score) [18]: -0.117 | glycan array binding signal (z-score) (Neu5Ac(a2-6)Gal): -0.041 | glycan array binding signal (z-score) [19]: -0.05 | glycan array binding signal (z-score) [20]: 0.075 | glycan array binding signal (z-score) [21]: 1.23 | glycan array binding signal (z-score) [22]: -0.006 | glycan array binding signal (z-score) [23]: 7.21 | glycan array binding signal (z-score) (Neu5Ac(b2-6)GalNAc): -0.513 | glycan array binding signal (z-score) [24]: 0.058 | glycan array binding signal (z-score) [25]: 0.039 | glycan array binding signal (z-score) [26]: -0.167
